Measured values: PubChem BioAssay (EPA / NIEHS)
Records with an inconclusive call do not appear. Activity calls are given as the source filed them. Rule for the calls: active = hit-call score of the fitted dose curve at least 0.9, where 1 is the maximum; inconclusive = response in the unintended direction; inactive = score below 0.9.

target: Cellular tumor antigen p53 (Homo sapiens) (UniProt P04637); test: TOX21_p53_BLA_p2_ratio: Tox21 HCT-116 p53 Agonism Beta-lactamase Assay, Ratio, Phase 2 (AID 2283592)
Summary of the method: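 Plated HCT116 p53-bla cells (4000/well) received compound after 5 h, then 16 h at 37C/5% CO2. CCF4-AM added, 2 h RT. Ratio of 460 to 530 nm emission taken as the p53 reporter signal.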

Sequence of Cellular tumor antigen p53 (Homo sapiens) (P04637 whole entry, looked up): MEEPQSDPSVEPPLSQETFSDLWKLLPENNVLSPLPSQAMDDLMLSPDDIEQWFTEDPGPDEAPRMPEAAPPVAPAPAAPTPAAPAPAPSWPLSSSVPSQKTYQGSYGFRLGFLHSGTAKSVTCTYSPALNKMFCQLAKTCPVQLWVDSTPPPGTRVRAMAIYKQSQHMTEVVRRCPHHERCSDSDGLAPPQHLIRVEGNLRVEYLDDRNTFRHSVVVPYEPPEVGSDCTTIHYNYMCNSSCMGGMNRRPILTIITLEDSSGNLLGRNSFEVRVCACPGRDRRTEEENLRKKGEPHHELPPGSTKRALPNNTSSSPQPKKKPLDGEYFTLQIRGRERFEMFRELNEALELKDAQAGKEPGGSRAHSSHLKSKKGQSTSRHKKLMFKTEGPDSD

Row | SMILES | outcome | AC50
1 | O=P1(N(CCCl)CCCl)NCCCO1 (stereo not drawn) | inactive | 
2 | CC(Cc1ccc(OCC(=O)O)cc1)NCC(O)c1csc(C(F)(F)F)n1 (stereo not drawn) | inactive | 
3 | CCCCc1ccc(O)cc1 | inactive | 
4 | Nc1ccc2ccccc2c1 | inactive | 
5 | CNC(=O)Oc1ccc(N(C)C)c(C)c1 | inactive | 
6 | c1nc[nH]n1 | inactive | 
7 | CCCCOCC1CO1 (stereo not drawn) | inactive | 
8 | CCOP(=S)(S)OCC | inactive | 
9 | O=C(CBr)OCc1ccccc1 | inactive | 
10 | CCC1(c2ccccc2)C(=O)N=C(O)NC1=O (stereo not drawn) | inactive | 
11 | O=C(O)C1C(C(=O)O)C2(Cl)C(Cl)=C(Cl)C1(Cl)C2(Cl)Cl (stereo not drawn) | inactive | 
12 | CCCCC(CC)COC(=O)c1c(Br)c(Br)c(Br)c(Br)c1C(=O)OCC(CC)CCCC (stereo not drawn) | inactive | 
13 | Cc1c([N+](=O)[O-])cc2c(c1[N+](=O)[O-])C(C)(C)CC2(C)C | inactive | 
14 | c1ccc(OP(Oc2ccccc2)Oc2ccccc2)cc1 | inactive | 
15 | CC1=C(C(=O)Nc2ccccc2)S(=O)(=O)CCO1 |  | 22.1 µM (active)
16 | CC(=O)CCc1ccc2c(c1)OCO2 | inactive | 
17 | O=c1[nH]c2ccccc2c(=O)o1 | inactive | 

target: Cellular tumor antigen p53 (Homo sapiens) (UniProt P04637); test: TOX21_p53_BLA_p3_ratio: Tox21 HCT-116 p53 Agonism Beta-lactamase Assay, Ratio, Phase 3 (AID 2283596)
Summary of the method: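 Cells were seeded at 4000/well, rested 5 h at 37C, then dosed with DMSO compound solutions (217-fold dilution) for 16 h. CCF4-AM substrate was loaded for 2 h at room temperature, and the 460/530 nm emission ratio was fitted for gain of signal versus DMSO.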

Row | SMILES | outcome
18 | O=P1(N(CCCl)CCCl)NCCCO1 (stereo not drawn) | inactive
19 | CCCCc1ccc(O)cc1 | inactive
20 | CNC(=O)Oc1ccc(N(C)C)c(C)c1 | inactive
21 | O=C(O)C1C(C(=O)O)C2(Cl)C(Cl)=C(Cl)C1(Cl)C2(Cl)Cl (stereo not drawn) | inactive
22 | CCCCC(CC)COC(=O)c1c(Br)c(Br)c(Br)c(Br)c1C(=O)OCC(CC)CCCC (stereo not drawn) | inactive
23 | Cc1c([N+](=O)[O-])cc2c(c1[N+](=O)[O-])C(C)(C)CC2(C)C | inactive
24 | c1ccc(OP(Oc2ccccc2)Oc2ccccc2)cc1 | inactive

tested on: not listed separately; test: TOX21_p53_BLA_p4_viability: Viability Assessment in the Tox21 HCT-116 p53 Agonism Beta-lactamase Assay, Phase 4 (AID 2283597);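 note: hits lower the luminescence signal meaning cytotoxicity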
Summary of the method: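 Readout: ATP luminescence (CellTiter-Glo), measured 30 min after reagent addition at RT. The reagent followed a 2 h CCF4-AM incubation, and the cells had been exposed to compound for 16 h at 37C.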

Row | SMILES | outcome
25 | CCCCc1ccc(O)cc1 | inactive
26 | Nc1ccc2ccccc2c1 | inactive
27 | CCN(CC)c1ccccc1 | inactive
28 | c1cc2c3c(cccc3c1)CC2 | inactive
29 | CCOP(=S)(S)OCC | inactive
30 | CCC1(c2ccccc2)C(=O)N=C(O)NC1=O (stereo not drawn) | inactive
31 | c1ccc(OP(Oc2ccccc2)Oc2ccccc2)cc1 | inactive
32 | CC1=C(C(=O)Nc2ccccc2)S(=O)(=O)CCO1 | inactive
33 | ClC(Cl)(Cl)c1ccccc1 | inactive
34 | O=c1[nH]c2ccccc2c(=O)o1 | inactive

target: Cellular tumor antigen p53 (Homo sapiens) (UniProt P04637); test: TOX21_p53_BLA_p5_ratio: Tox21 HCT-116 p53 Agonism Beta-lactamase Assay, Ratio, Phase 5 (AID 2283599)
Summary of the method: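 Beta-lactamase reporter ratio (blue 460 nm over green 530 nm, 405 nm excitation) after 2 h CCF4-AM loading, in HCT-116 cells exposed 16 h at 37 C to compounds pinned at 217-fold dilution. Increases relative to DMSO baseline scored.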

Row | SMILES | outcome | AC50
35 | O=P1(N(CCCl)CCCl)NCCCO1 (stereo not drawn) | inactive | 
36 | CC(Cc1ccc(OCC(=O)O)cc1)NCC(O)c1csc(C(F)(F)F)n1 (stereo not drawn) | inactive | 
37 | CCCCc1ccc(O)cc1 | inactive | 
38 | Nc1ccc2ccccc2c1 | inactive | 
39 | CCN(CC)c1ccccc1 | inactive | 
40 | CNC(=O)Oc1ccc(N(C)C)c(C)c1 | inactive | 
41 | c1nc[nH]n1 | inactive | 
42 | CCCCOCC1CO1 (stereo not drawn) | inactive | 
43 | c1cc2c3c(cccc3c1)CC2 | inactive | 
44 | O=C(O)C1C(C(=O)O)C2(Cl)C(Cl)=C(Cl)C1(Cl)C2(Cl)Cl (stereo not drawn) | inactive | 
45 | CCCCC(CC)COC(=O)c1c(Br)c(Br)c(Br)c(Br)c1C(=O)OCC(CC)CCCC (stereo not drawn) | inactive | 
46 | c1ccc(OP(Oc2ccccc2)Oc2ccccc2)cc1 | inactive | 
47 | CC1=C(C(=O)Nc2ccccc2)S(=O)(=O)CCO1 |  | 15.8 µM (active)
48 | CC(=O)CCc1ccc2c(c1)OCO2 | inactive | 
49 | ClC(Cl)(Cl)c1ccccc1 | inactive | 
50 | O=c1[nH]c2ccccc2c(=O)o1 | inactive | 

tested on: not listed separately; test: TOX21_p53_BLA_p5_viability: Viability Assessment in the Tox21 HCT-116 p53 Agonism Beta-lactamase Assay, Phase 5 (AID 2283600)
Summary of the method: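 Workflow: seed 4000 cells per well, wait 5 h, add compounds (DMSO, 217-fold dilution), incubate 16 h, load CCF4-AM 2 h, add CellTiter-Glo, read luminescence after 30 min.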

Row | SMILES | outcome
51 | Nc1ccc2ccccc2c1 | inactive
52 | CCN(CC)c1ccccc1 | inactive
53 | CNC(=O)Oc1ccc(N(C)C)c(C)c1 | inactive
54 | c1nc[nH]n1 | inactive
55 | CCCCOCC1CO1 (stereo not drawn) | inactive
56 | c1cc2c3c(cccc3c1)CC2 | inactive
57 | CCOP(=S)(S)OCC | inactive
58 | CCOc1ccc(C(C)(C)COCc2cccc(Oc3ccccc3)c2)cc1 | inactive
59 | O=C(CBr)OCc1ccccc1 | inactive
60 | O=C(O)C1C(C(=O)O)C2(Cl)C(Cl)=C(Cl)C1(Cl)C2(Cl)Cl (stereo not drawn) | inactive
61 | Cc1c([N+](=O)[O-])cc2c(c1[N+](=O)[O-])C(C)(C)CC2(C)C | inactive
62 | CC1=C(C(=O)Nc2ccccc2)S(=O)(=O)CCO1 | inactive
63 | CC(=O)CCc1ccc2c(c1)OCO2 | inactive
64 | ClC(Cl)(Cl)c1ccccc1 | inactive
65 | O=c1[nH]c2ccccc2c(=O)o1 | inactive

target: Cellular tumor antigen p53 (Homo sapiens) (UniProt P04637); test: TOX21_p53_BLA_p4_ratio: Tox21 HCT-116 p53 Agonism Beta-lactamase Assay, Ratio, Phase 4 (AID 2283601)
Summary of the method: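 Signal is the blue/green (460nm/530nm) ratio of cleaved versus uncleaved CCF4-AM substrate, read after 2 h substrate loading. Cells were HCT116 carrying the p53-responsive beta-lactamase reporter, dosed 16 h at 37C, 5% CO2; CellTiter-Glo measured in parallel.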

Row | SMILES | outcome | AC50
66 | O=P1(N(CCCl)CCCl)NCCCO1 (stereo not drawn) | inactive | 
67 | CC(Cc1ccc(OCC(=O)O)cc1)NCC(O)c1csc(C(F)(F)F)n1 (stereo not drawn) | inactive | 
68 | CCCCc1ccc(O)cc1 | inactive | 
69 | Nc1ccc2ccccc2c1 | inactive | 
70 | CCN(CC)c1ccccc1 | inactive | 
71 | CNC(=O)Oc1ccc(N(C)C)c(C)c1 | inactive | 
72 | c1nc[nH]n1 | inactive | 
73 | CCCCOCC1CO1 (stereo not drawn) | inactive | 
74 | c1cc2c3c(cccc3c1)CC2 | inactive | 
75 | CCOP(=S)(S)OCC | inactive | 
76 | CCOc1ccc(C(C)(C)COCc2cccc(Oc3ccccc3)c2)cc1 | inactive | 
77 | CCC1(c2ccccc2)C(=O)N=C(O)NC1=O (stereo not drawn) | inactive | 
78 | O=C(O)C1C(C(=O)O)C2(Cl)C(Cl)=C(Cl)C1(Cl)C2(Cl)Cl (stereo not drawn) | inactive | 
79 | CCCCC(CC)COC(=O)c1c(Br)c(Br)c(Br)c(Br)c1C(=O)OCC(CC)CCCC (stereo not drawn) | inactive | 
80 | Cc1c([N+](=O)[O-])cc2c(c1[N+](=O)[O-])C(C)(C)CC2(C)C | inactive | 
81 | CC1=C(C(=O)Nc2ccccc2)S(=O)(=O)CCO1 |  | 21 µM (active)
82 | ClC(Cl)(Cl)c1ccccc1 | inactive | 
83 | O=c1[nH]c2ccccc2c(=O)o1 | inactive | 
